These results are taken from PubChem BioAssay (EPA / NIEHS).

Records with an inconclusive call do not appear. Activity calls are given as the source filed them. How the source made its calls, unless noted: active means hit-call score of the fitted dose curve at least 0.9, where 1 is the maximum; inconclusive means response in the unintended direction; inactive means score below 0.9.

A short description of test [1]: TOX21_p53_BLA_p2_viability: Viability Assessment in the Tox21 HCT-116 p53 Agonism Beta-lactamase Assay, Phase 2 (AID 2283591).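 Further: compound exposure lasted 16 h at 37 °C; actives lower the ATP signal meaning cytotoxicity.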 The method in brief: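 HCT116 p53-bla cells, 4000/well, dosed after 5 h plating (217-fold dilution of DMSO stocks) and incubated 16 h at 37C. Viability taken as cellular ATP by CellTiter-Glo luminescence after 30 min RT; signal loss marks cytotoxicity.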

In test [2] the target is Cellular tumor antigen p53 (Homo sapiens) (UniProt P04637). The test is described as follows: TOX21_p53_BLA_p2_ratio: Tox21 HCT-116 p53 Agonism Beta-lactamase Assay, Ratio, Phase 2 (AID 2283592). The method in brief:
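Read-out is the blue/green (460/530 nm, 405 nm excitation) ratio after 2 h CCF4-AM loading, fitted as gain versus DMSO. Compounds, pinned at 217-fold dilution from DMSO stocks, stayed 16 h on HCT-116 beta-lactamase reporter cells seeded 5 h earlier.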

Test [3] is described as follows: TOX21_p53_BLA_p3_viability: Viability Assessment in the Tox21 HCT-116 p53 Agonism Beta-lactamase Assay, Phase 3 (AID 2283593).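 Further: cells exposed to compound for 16 h before reading.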 The method, boiled down:
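HCT116 cells, 4000/well, dosed 5 h after plating by pin transfer (217-fold dilution from DMSO stock) and incubated 16 h at 37C, 5% CO2. Viability read as ATP luminescence with CellTiter-Glo after 30 min at room temperature.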

For test [4], the target named is Cellular tumor antigen p53 (Homo sapiens) (UniProt P04637). Briefly: TOX21_p53_BLA_p3_ratio: Tox21 HCT-116 p53 Agonism Beta-lactamase Assay, Ratio, Phase 3 (AID 2283596). The method, boiled down:
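Cells were seeded at 4000/well, rested 5 h at 37C, then dosed with DMSO compound solutions (217-fold dilution) for 16 h. CCF4-AM substrate was loaded for 2 h at room temperature, and the 460/530 nm emission ratio was fitted for gain of signal versus DMSO.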

The nature of test [5]: TOX21_p53_BLA_p4_viability: Viability Assessment in the Tox21 HCT-116 p53 Agonism Beta-lactamase Assay, Phase 4 (AID 2283597).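 Further: hits lower the luminescence signal meaning cytotoxicity.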 The method in brief:
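Cytotoxicity as reduced cellular ATP (CellTiter-Glo luminescence, 30 min room temperature), measured in the same wells following the CCF4 FRET p53 reading. Human HCT-116 cells received compounds in DMSO (217-fold dilution) for 16 h.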

Test [6] concerns the target Cellular tumor antigen p53 (Homo sapiens) (UniProt P04637). The test is described as follows: TOX21_p53_BLA_p5_ratio: Tox21 HCT-116 p53 Agonism Beta-lactamase Assay, Ratio, Phase 5 (AID 2283599). The method in brief:
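HCT-116 p53-bla cells (4000/well) plated 5 h, dosed with compound (217-fold DMSO dilution) for 16 h at 37 C; CCF4-AM substrate 2 h at room temperature. Activity is the 460/530 nm emission ratio (405 nm excitation), fitted in gain-of-signal direction versus DMSO.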

Test [7] is described as follows: TOX21_p53_BLA_p5_viability: Viability Assessment in the Tox21 HCT-116 p53 Agonism Beta-lactamase Assay, Phase 5 (AID 2283600). The method in brief:
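Viability came from CellTiter-Glo ATP luminescence, read after 30 min at room temperature. Before this, HCT-116 p53-bla cells (4000/well) had 16 hours of compound exposure at 37C, with DMSO stocks diluted 217-fold on transfer.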

Test [8] addresses THRB (gene 7068) (UniProt P10828). The test is described as follows: TOX21_TRB_BLA_Antagonist_Followup_ratio: Tox21 Thyroid Hormone Receptor beta Antagonism Beta-lactamase (BLA) Follow-Up Assay, Ratio (AID 2283958). The method in brief: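 Using charcoal-stripped 2% FBS medium, human TRβ-LBD/GAL4 reporter HEK293T cells received test compounds for 18 h. The endpoint is the cleaved-to-uncleaved substrate ratio (460/530 nm).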

A short description of test [9]: TOX21_TRB_BLA_Antagonist_Followup_viability: Viability Assessment in the Tox21 Thyroid Hormone Receptor beta Antagonism Beta-lactamase (BLA) Follow-Up Assay (AID 2283961). The method, boiled down:
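ATP-based CellTiter-Glo luminescence (30 min, room temperature) run in the same wells as the TRβ-bla readout. Cells: GeneBLAzer HEK293T expressing GAL4-TRβ LBD, exposed 18 h at 37C to compounds at 11 concentrations in triplicate, stripped-serum medium.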

Test [10] has as its target Retinoic acid receptor RXR-alpha (Homo sapiens) (UniProt P19793). The test is described as follows: TOX21_TR_RXR_BLA_Antagonist_Followup_ratio: Tox21 Thyroid Hormone Receptor beta Retinoid X Receptor alpha (RXRa) Antagonism Beta-lactamase (BLA) Follow-Up Assay, Ratio (AID 2283972). The method in brief: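 After 5 h attachment at 37C, HEK293T RXRa-bla cells (2,500/well, 2% charcoal-stripped FBS, no phenol red) received compounds at 11 concentrations in triplicate for 16 h. Beta-lactamase read as 460:530 nm ratio after 2 h RT substrate loading.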

A short description of test [11]: TOX21_TR_RXR_BLA_Antagonist_Followup_viability: Viability Assessment in the Tox21 Thyroid Hormone Receptor beta Retinoid X Receptor alpha (RXRa) Antagonism Beta-lactamase (BLA) Follow-Up Assay (AID 2283979). The method, boiled down:
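RXRa-bla HEK293T cells (2,500/well, phenol red-free DMEM, 2% charcoal-stripped FBS) were attached 5 h, then exposed to compounds at 11 concentrations in triplicate for 16 h at 37C. Viability measured by CellTiter-Glo ATP luminescence, bidirectional fitting versus DMSO.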

Test [12] has as its target Cellular tumor antigen p53 (Homo sapiens) (UniProt P04637). Briefly: TOX21_p53_BLA_p4_ratio: Tox21 HCT-116 p53 Agonism Beta-lactamase Assay, Ratio, Phase 4 (AID 2283601). The method in brief: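 HCT-116 p53 beta-lactamase reporter cells (4000/well) preincubated 5 h, then compound (217-fold dilution of DMSO stock) for 16 h at 37C. CCF4-AM substrate added 2 h at room temperature; 460/530 nm emission ratio fitted upward versus DMSO.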

The nature of test [13]: CCTE_Harrill_HTTr_Viability_MCF7: CCTE's 6-hour Cell Viability Assessment for the High-Throughput Transcriptomics (HTTr) Platform, in MCF-7 cells cultured in DMEM + 10% fetal bovine serum, Harrill Lab (AID 2284010; active means hit-call score of the fitted dose curve at least 0.9, where 1 is the maximum; inactive means score below 0.9). The method in brief: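 Eight-point concentration series, six-hour exposure. Propidium iodide exclusion imaged to assess membrane integrity as a cytotoxicity readout; bidirectional fitting was done with DMSO as negative control and activity baseline.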

Test [14] is described as follows: CCTE_Harrill_HTTr_Apoptosis_MCF7: CCTE's 6-hour Apoptosis Assessment for the High-Throughput Transcriptomics (HTTr) Platform, in MCF-7 cells cultured in DMEM + 10% fetal bovine serum, Harrill Lab (AID 2284011; active means hit-call score of the fitted dose curve at least 0.9, where 1 is the maximum; inactive means score below 0.9). The method, boiled down:
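High-content imaging of CellEvent Caspase 3/7 Green signal follows a six-hour exposure, with eight concentrations per chemical. MCF-7 cells grown in DMEM plus 10% fetal bovine serum; activity fitted in both directions against DMSO.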

Sequence of Cellular tumor antigen p53 (Homo sapiens) (P04637 whole entry, looked up): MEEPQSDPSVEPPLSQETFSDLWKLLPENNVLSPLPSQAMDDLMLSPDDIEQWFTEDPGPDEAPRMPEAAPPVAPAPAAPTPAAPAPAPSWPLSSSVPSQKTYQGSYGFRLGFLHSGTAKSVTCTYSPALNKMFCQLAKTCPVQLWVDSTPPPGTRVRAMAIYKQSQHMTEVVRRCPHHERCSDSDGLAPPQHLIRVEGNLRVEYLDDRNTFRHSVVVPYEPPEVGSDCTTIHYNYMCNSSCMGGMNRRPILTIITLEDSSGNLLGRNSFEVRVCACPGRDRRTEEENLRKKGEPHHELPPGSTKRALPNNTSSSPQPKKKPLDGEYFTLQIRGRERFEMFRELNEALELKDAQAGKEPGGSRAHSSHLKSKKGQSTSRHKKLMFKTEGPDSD
Sequence of Retinoic acid receptor RXR-alpha (Homo sapiens) (P19793 whole entry, looked up): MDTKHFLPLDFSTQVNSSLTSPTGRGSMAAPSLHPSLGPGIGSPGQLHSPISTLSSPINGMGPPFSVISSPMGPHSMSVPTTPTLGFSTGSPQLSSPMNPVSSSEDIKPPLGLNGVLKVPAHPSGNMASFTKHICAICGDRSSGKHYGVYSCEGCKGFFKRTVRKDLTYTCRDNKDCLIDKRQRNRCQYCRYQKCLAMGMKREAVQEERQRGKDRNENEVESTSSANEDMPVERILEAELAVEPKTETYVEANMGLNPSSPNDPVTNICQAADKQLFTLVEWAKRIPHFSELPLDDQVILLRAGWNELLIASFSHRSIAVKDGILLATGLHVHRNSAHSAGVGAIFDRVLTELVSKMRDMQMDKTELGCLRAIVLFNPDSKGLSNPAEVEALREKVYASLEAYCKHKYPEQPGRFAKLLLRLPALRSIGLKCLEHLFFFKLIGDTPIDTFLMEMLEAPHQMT
Sequence of THRB (gene 7068) (P10828 whole entry, looked up, the tested form may be a part): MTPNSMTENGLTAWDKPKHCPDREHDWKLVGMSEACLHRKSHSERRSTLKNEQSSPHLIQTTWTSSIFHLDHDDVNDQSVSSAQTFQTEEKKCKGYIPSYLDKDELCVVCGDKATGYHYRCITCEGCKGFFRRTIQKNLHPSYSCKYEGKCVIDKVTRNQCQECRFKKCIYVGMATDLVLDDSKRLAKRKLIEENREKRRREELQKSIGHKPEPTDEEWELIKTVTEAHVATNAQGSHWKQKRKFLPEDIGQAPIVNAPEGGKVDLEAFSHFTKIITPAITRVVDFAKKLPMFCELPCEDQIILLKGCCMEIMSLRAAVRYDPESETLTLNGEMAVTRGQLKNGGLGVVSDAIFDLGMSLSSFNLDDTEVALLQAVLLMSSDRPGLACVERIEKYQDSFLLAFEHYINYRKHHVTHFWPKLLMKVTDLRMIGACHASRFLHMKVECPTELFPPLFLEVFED

For the molecule `O=C(O)c1cccc(-c2noc(-c3ccccc3F)n2)c1`, the result in test [1], in test [2], in test [3], in [4], in test [6] and in test [7] was inactive. The outcome in [8], in test [9], in [10] and in test [11] was inactive. For the same molecule, the AC50 in [5] was 23 µM (active).
With `O=C(NOC[C@H](O)CO)c1ccc(F)c(F)c1Nc1ccc(I)cc1F`, the molecule was classed as inactive in [1], in test [2], in test [3], in [4], in test [5] and in [6]. The result in [12] was inactive.
On to `CCOc1nc2cccc(C(=O)OC(C)OC(=O)OC3CCCCC3)c2n1Cc1ccc(-c2ccccc2-c2nn[nH]n2)cc1` (centres undefined), for which the AC50 was 8.23 µM (active) in test [1]; 14 µM (active) in test [2]; 13 µM (active) in test [3]; 34 µM (active) in test [4]; 13.4 µM (active) in test [5]; 15.7 µM (active) in test [6]. In addition, the half-maximal activity concentration (AC50) in [7] is 7.02 µM (active); in test [12], 24.4 µM (active). The result in test [13] and in [14] was inactive.
For the molecule `O=[N+]([O-])c1ccc(Oc2ccc(N=C=S)cc2)cc1`, the molecule was classed as inactive in test [1], in [3] and in test [5]. Further, the AC50 in test [2] was 12.9 µM (active); in [4], 8.52 µM (active); in [6], 10.8 µM (active); in test [12], 13.4 µM (active).
In the case of `Cc1cc(-n2c(=O)[nH]c(=O)n(C)c2=O)ccc1Oc1ccc(S(=O)(=O)C(F)(F)F)cc1`, the call in test [1], in test [2], in [3], in [4], in test [5] and in test [6] was inactive. Moreover, the molecule was classed as inactive in test [7].
Consider `O=C(O)CCc1nc2ccccc2[nH]1`, for which the result in test [1], in test [2], in test [3], in test [4], in test [5] and in test [6] was inactive. Besides, the outcome in test [12] was inactive.
For the molecule `COc1ccc(Cl)cc1C(=O)NCCc1ccc(S(=O)(=O)NC(=O)NC2CCCCC2)cc1`, the call in test [1], in test [2], in test [3], in [4], in test [5] and in [6] was inactive. Moreover, the outcome in test [7], in test [12], in [13] and in [14] was inactive.
Turning to `CCCCCCCCCCCCCCCC(=O)OC[C@H](COP(=O)([O-])OCC[N+](C)(C)C)OC(=O)CCCCCCCCCCCCCCC`, the molecule was called inactive in test [1], in [2], in [3], in test [4], in [5] and in test [6]. In test [12], the outcome was inactive.
As for `O=C1C(=Cc2cccs2)CCCC1=Cc1cccs1`, the molecule was classed as inactive in test [1], in test [2], in [3], in [4], in test [5] and in test [6]. For the same molecule, the outcome in test [12] was inactive.
`Cc1cc(C)c(N)c(Cl)c1`: the molecule was called inactive in test [1], in [2], in test [3], in test [4], in test [5] and in [6]. For the same molecule, the outcome in test [12] was inactive.
Regarding `Cc1ccc2c(Br)cc(Br)c(O)c2n1`, the call in [1], in test [3], in [4] and in [6] was inactive. Moreover, the concentration at half-maximal activity (AC50) was 40.4 µM (active) in test [2], 16.8 µM (active) in [5] and 43 µM (active) in [12].
Turning to `CN(C)C(=O)Oc1cccc([N+](C)(C)C)c1`, the molecule was classed as inactive in [1], in test [2], in [3], in test [4], in test [5] and in test [6]. Further, the result in [12] was inactive.
